Screening data: PubChem, National Center for Advancing Translational Sciences (NCATS)
Only some compounds are listed: those with a hit (about 7% of all), similar ones and a draw of the others.
ATXN2 expr inh – Primary qHTS for Inhibitors of ATXN expression; HEK-293 ATXN2-luciferase reporter, luminescence, 24 h; Potency, µM (series often up to 57 µM), for the others: at the highest dose activity change, negative = inhibition, actives largely listed as inhibitors; 360,000 compounds, 0.72% hits; note: potency is the fitted concentration of half-maximal effect; % is set by controls: 0 for no effect and ±100 for the full control effect; nearly all actives have a fitted effect of over 55% in size
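qHTS (up to 57 uM final) was run with 24 h compound exposure of reporter cells at 37 °C. Each well was multiplexed: SteadyGlo luminescence measured ATXN2-luciferase expression after a fluorogenic Gly-Phe-AFC viability readout (25 uM final).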
IL-1B inflam inh – qHTS for Inhibitors of Inflammasome Signaling: IL-1-beta AlphaLISA Primary Screen | activity change, % at 57.5 µM | 360,000 compounds, 4.7% hits | THP-1 LPS/ATP IL-1B secretion, AlphaLISA, 16 h; active compounds read low; in the data active = activity change below about -50%; inconclusive = mostly about -30% to -49%; note: % is set by controls: 0 for no effect and ±100 for the full control effect
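THP-1 cells pretreated 1 hr with compounds (up to 57.5 uM final), then stimulated with LPS (250 ng/mL final) plus ATP (1.25 mM final); secreted IL-1B measured by AlphaLISA after 16 hr, decreased signal indicating inhibition.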
S2 tox – Viability Counterscreen for Primary qHTS for Inhibitors of ATXN expression. S2 cells (HEK-293 line with an ATXN2-luciferase reporter) viability, CellTiter-Fluor protease fluorescence, 24 h. Potency, µM (highest dose often 56.7 µM), usual class: cytotoxic. 400,000 compounds, 0.49% hits; note: potency is the fitted concentration of half-maximal effect; nearly all actives have a fitted effect of over 40% in size
DRD3 antagonist – qHTS of D3 Dopamine Receptor Antagonist: qHTS; D(3) dopamine receptor (Homo sapiens), P35462; AID 652054, 2013; D3R cells, DiscoveRx beta-arrestin luminescence, antagonist mode; active compounds read low; 360,000 compounds, 2.5% hits; max response, negative = inhibition, %; in the data active = max response below about -50%; inconclusive = no clear call, values can overlap the other calls; note: % is set by controls: 0 for no effect and ±100 for the full control effect
Target sequence (P35462 whole entry, looked up): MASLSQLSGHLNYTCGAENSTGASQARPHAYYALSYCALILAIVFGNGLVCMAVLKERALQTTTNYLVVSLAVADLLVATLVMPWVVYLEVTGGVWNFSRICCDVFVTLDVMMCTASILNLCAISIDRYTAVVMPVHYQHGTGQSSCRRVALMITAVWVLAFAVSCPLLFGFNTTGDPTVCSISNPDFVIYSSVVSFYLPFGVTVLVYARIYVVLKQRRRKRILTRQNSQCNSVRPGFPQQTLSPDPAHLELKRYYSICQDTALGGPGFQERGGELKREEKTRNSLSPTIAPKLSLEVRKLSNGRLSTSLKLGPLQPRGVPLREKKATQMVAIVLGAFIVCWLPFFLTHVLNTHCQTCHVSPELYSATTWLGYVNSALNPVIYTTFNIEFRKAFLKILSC
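Cells expressing the human receptor were seeded at 1500 cells/well, incubated overnight at 37 degrees C in 5% CO2, then exposed to library compounds with dopamine controls for 90 minutes at 37 degrees C before luminescent detection.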
D3 ag – qHTS of D3 Dopamine Receptor Agonist: qHTS; D3R DiscoveRx beta-arrestin cells, luminescence, 90 min; 410,000 compounds, 0.58% hits; D(3) dopamine receptor (Homo sapiens), P35462; AID 652048, 2013; max activation, %; in the data active = max activation above about 30%; note: 0% is about no effect
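Agonist mode: compounds and dopamine controls were applied to plated cells for 90 min at 37 degrees C after an overnight attachment at 1500 cells/well. Luminescent read-out followed 30 - 60 minutes at room temperature with DiscoveRx detection reagent.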
a7 integrin act – qHTS for Activators of Integrin-Mediated Alleviation for Muscular Dystrophy; alpha7betagal myoblasts, beta-gal FDG fluorescence, 48 h; Potency, µM (series often up to 38.3 µM), for inactives: top-dose activation, usual class: activators; 350,000 compounds, 0.064% hits;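 note: potency is the fitted concentration of half-maximal effect; 100% = response of the positive control SU9516; nearly all actives have a fitted effect of over 60% in size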
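Alpha7betagal+/- myoblasts (passage 13) were plated 16-24 hr, then exposed to compounds (1:260 dilution of DMSO stock) for 48 hours at 37C. After MPER lysis, β-galactosidase reporter activity was read as FDG fluorescence (ex 480/em 540) after 30 minutes.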
* = called active by the depositor; [ ] = remark or other dose. Unless noted, calls come from the whole dose curve; as a rule, active = well fitted curve in the direction sought with a large enough effect; inconclusive = small, poorly fitted or top-dose-only effect, or another doubt; inactive = no such curve, though single readings can be large; an effect the other way counts as inactive or inconclusive.

`O=C(O)C1C(c2ccccc2)=C1c1ccc(Br)cc1` (stereo not drawn) gave IL-1B inflam inh 0, S2 tox inactive, DRD3 antagonist 6, D3 ag 0 and a7 integrin act 12%.
`CCOC(=O)N1CCc2c(sc3nc(SC(C)C)n(N)c(=O)c23)C1` gave ATXN2 expr inh -28%, IL-1B inflam inh -23, S2 tox inactive, DRD3 antagonist 0, D3 ag 31* and a7 integrin act 6%.
Screening Cc1ccc(C(=O)/C=C/c2ccc(F)cc2)o1 returned ATXN2 expr inh -11%, IL-1B inflam inh -103*, S2 tox inactive, DRD3 antagonist 6, D3 ag -1 and a7 integrin act -45%.
Screening CCOc1ccc2ncc(S(=O)(=O)c3ccc(C)cc3)c(N3CCC4(CC3)OCCO4)c2c1 returned ATXN2 expr inh -23%, IL-1B inflam inh 0, S2 tox inactive, DRD3 antagonist 50, D3 ag 1 and a7 integrin act -2%.
CCOC(=O)c1c(C(=O)OCC)c(C)n(N2C(=O)CSC2=S)c1C was read as ATXN2 expr inh 0%, IL-1B inflam inh 19, S2 tox inactive, DRD3 antagonist -62*, D3 ag -2 and a7 integrin act 16%.
For COc1ccc(C(=O)N(CCc2ccccc2)Cc2ccccc2)c(OC)n1 the results were ATXN2 expr inh -6%, IL-1B inflam inh -64*, S2 tox inactive, DRD3 antagonist 1, D3 ag -3 and a7 integrin act 11%.
`CCOc1ccc(NC(=S)NNc2ccnc3cc(Cl)ccc23)cc1` gave ATXN2 expr inh -14%, IL-1B inflam inh -89*, S2 tox inconclusive, DRD3 antagonist -3, D3 ag 3 and a7 integrin act -82%.
For O=C(CCn1nc(-c2ccccc2)ccc1=O)N1CCN(c2ccccc2)CC1 the results were ATXN2 expr inh 2%, IL-1B inflam inh inconclusive, S2 tox inactive, DRD3 antagonist -14, D3 ag 14 and a7 integrin act 17%.
For CCOc1ccc(CCNC(=O)c2cc3c(-c4ccccc4F)nn(C)c3s2)cc1 the results were ATXN2 expr inh 2%, S2 tox inconclusive and D3 ag 1.
For CC1CCCCN1C(=O)c1cc2nc(-c3ccccc3)cc(-c3ccccc3)n2n1 (stereo not drawn) the results were ATXN2 expr inh inconclusive, IL-1B inflam inh -61*, S2 tox inactive, DRD3 antagonist -18, D3 ag 4 and a7 integrin act -63%.
`O=C(CCc1ccccc1)NNC(=O)c1ccccn1` gave ATXN2 expr inh inconclusive, IL-1B inflam inh 108, S2 tox inconclusive, DRD3 antagonist -2, D3 ag -4 and a7 integrin act -32%.
`O=C(c1ccccc1)C(C(=O)N1CCc2ccccc2C1)n1ccccc1=O` (stereo not drawn) gave ATXN2 expr inh -2%, IL-1B inflam inh -77*, S2 tox inactive, DRD3 antagonist -16, D3 ag -14 and a7 integrin act 18%.
Cc1cccc(CCN2CCN=C2Nc2ccccc2)c1 was read as ATXN2 expr inh -15%, IL-1B inflam inh -23, S2 tox inactive, DRD3 antagonist -56*, D3 ag -46 and a7 integrin act -25%.
`CCOC(=O)CCNCc1ccc(OC)c(OC)c1` gave ATXN2 expr inh 3%, IL-1B inflam inh -5, S2 tox inactive, DRD3 antagonist 2, D3 ag 1 and a7 integrin act 0%.
`O=C(Cn1nnc(-c2ccc(C(F)(F)F)cc2)n1)NCCc1ccccc1` gave ATXN2 expr inh 0%, S2 tox inactive and D3 ag -6.
`O=C(Oc1cccc2cccnc12)c1ccc2c(c1)OCCO2` gave ATXN2 expr inh 0%, IL-1B inflam inh -5, S2 tox inactive, DRD3 antagonist -84*, D3 ag -4 and a7 integrin act -12%.
CN(CCOc1cccc(C(F)(F)F)c1)Cc1ccccc1 was read as IL-1B inflam inh 5, S2 tox inactive, DRD3 antagonist -87*, D3 ag -13 and a7 integrin act -14%.
Screening CN(CCC#N)C(=O)CSc1nnc(-c2ccco2)n1N returned ATXN2 expr inh -2%, IL-1B inflam inh 22, S2 tox inactive, DRD3 antagonist 12, D3 ag 5 and a7 integrin act -28%.
`COc1cccc(-c2nnc(SCc3nc4ccccc4s3)n2C)c1` gave ATXN2 expr inh 27%, IL-1B inflam inh 14, S2 tox inactive, DRD3 antagonist 0, D3 ag -3 and a7 integrin act -5%.
COC(=O)c1ccccc1COn1c(=O)c[n+]([O-])c2ccccc21 was read as ATXN2 expr inh 0%, IL-1B inflam inh 8, S2 tox inactive, DRD3 antagonist -15, D3 ag -1 and a7 integrin act -22%.
CC(=O)Oc1cc2c(cc1OC(C)=O)C(=O)CCCC2 was read as IL-1B inflam inh 3, S2 tox inactive, DRD3 antagonist -2, D3 ag 66* and a7 integrin act -30%.
For COc1cccc(NC(=O)C(=O)N/N=C(\C)CC(=O)Nc2ccc(NC(C)=O)cc2)c1 the results were IL-1B inflam inh -4, S2 tox inactive, DRD3 antagonist -2, D3 ag 1 and a7 integrin act 42%.
Screening Cc1ccc(CNC(=O)c2ccc3c(=O)n(CCCN4CCCC4=O)c(=S)[nH]c3c2)cc1 returned IL-1B inflam inh -4, DRD3 antagonist 35, D3 ag -3 and a7 integrin act 7%.
CCN(CC)C(=O)COc1ccc(-c2nnc(Nc3ccc(OC)c(C(=O)NC)c3)c3ccccc23)cc1 was read as ATXN2 expr inh inconclusive, IL-1B inflam inh -79*, S2 tox inconclusive, DRD3 antagonist -5, D3 ag -4 and a7 integrin act -17%.
`Cc1[nH]n(-c2ncc(-c3ccc(Cl)cc3)s2)c(=O)c1C(c1ccc(Cl)cc1)C(C#N)C#N` (stereo not drawn) gave ATXN2 expr inh 3%, IL-1B inflam inh inconclusive, S2 tox inactive, DRD3 antagonist -16, D3 ag -2 and a7 integrin act -28%.
